The record followed here is PubChem BioAssay.

The source made the active and inactive calls.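 Rule for the calls, unless noted: active = inhibition at or above 50% at 10 µM; inactive = inhibition below 50%.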 Where a SMILES comes first, the peptide text is derived from it. The star is where a group is joined. Boc = CC(C)(C)OC(=O)*

Experiment [1] can be described thus: inhibitors of TNFa-induced NFkB p65 translocation, primary screen, imaging, HUVEC, MLSMR starter and 10KST1 sets (AID 438;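 active = inhibition above 20% together with a positive visual image hit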;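 note: compound added about 3h40 before a 20 min TNFalpha stimulation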;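 for inhibition: signal is the nuclear over cytoplasmic p65 intensity ratio per well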). As to conditions: HUVEC TNFa-induced p65 nuclear translocation; cell count: measured here: nuclei count (cytotoxicity indicator), at 2.08 µM; inhibition: at 2 µM, stronger effect = higher value, 0% TNFa-plus-vehicle, 100% no-TNFa wells.
A short description of experiment [2]: inhibitors of mutant huntingtin aggregation, primary screen, imaging, exon1htt(103Q)mCFP cells, high-content imaging (AID 483;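 active = visual image review flags a hit and inhibition of aggregation exceeds 20%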;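 note: compound exposure lasted 3 days before fixation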;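 for nuclei count: percent of the per-plate median nuclei count of sample wells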). As to conditions: exon1htt(103Q)mCFP cell line, aggregate imaging, at 2 µM; inhibition of aggregation: stronger effect = higher value; nuclei count: measured here: cell count, toxicity.
The nature of experiment [3]: inhibitors of E-selectin induction by TNFa, primary screen, imaging, HUVEC, immunofluorescence, MLSMR starter and 10KST1 sets (AID 487;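 active = visually confirmed hit in the image check and inhibition above 20%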;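 for inhibition: signal is fraction of cell area covered by stained E-selectin grains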;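 for nuclei count: 100% = median nuclei count of all wells on the same plate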). As to conditions: HUVEC TNFalpha-induced E-selectin immunofluorescence imaging, at 2 µM; inhibition: stronger effect = higher value; nuclei count: measured here: cell number, toxicity.
Experiment [4] has as its target Voltage-gated potassium channel subunit beta-2 (Rattus norvegicus) (UniProt P62483). Put plainly: KvBeta enzyme negative modulators, primary screen, biochemical, NADPH fluorescence (AID 622;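 active = fluorescence slope higher than the sample average by over 3 SD, cut at about -0.22 in these data, passing the limit was not always enough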;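 note: slope of raw intensity against log time taken from 70 to 1610 s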). As to conditions: recombinant KvBeta, 4-cyanobenzaldehyde reduction, at 10 µM, stronger effect = higher value.
For experiment [5] the target is unchanged. Nature of the experiment: KvBeta positive modulators, primary screen, biochemical, NADPH fluorescence (AID 623;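 active = NADPH fluorescence slope more negative than the mean of all samples by about 3 SD, 99.7% confidence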;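 note: fluorescence intensity change per second fitted from 20 to 320 s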). As to conditions: Recombinant KvBeta, NADPH fluorescence decrease slope, 10 min; at 10 µM; stronger effect = lower value.
The target in experiment [6] is Alpha-2C adrenergic receptor (Homo sapiens) (UniProt P18825). Put plainly: modulators of alpha2C/GIRK thallium flux, primary screen, cell-based, HEK293 alpha2C/GIRK1/2 (AID 624;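 active = fluorescence slope after compound addition differing from the mean of all screened samples at 99.7% confidence, in either direction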;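 note: slope of fluorescence ratio to pre-addition baseline per second over 15 to 24 s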). As to conditions: thallium flux BTC fluorescence, at 10 µM, actives lie on both sides.
Alpha-2C adrenergic receptor (Homo sapiens), sequence (P18825 whole entry, looked up): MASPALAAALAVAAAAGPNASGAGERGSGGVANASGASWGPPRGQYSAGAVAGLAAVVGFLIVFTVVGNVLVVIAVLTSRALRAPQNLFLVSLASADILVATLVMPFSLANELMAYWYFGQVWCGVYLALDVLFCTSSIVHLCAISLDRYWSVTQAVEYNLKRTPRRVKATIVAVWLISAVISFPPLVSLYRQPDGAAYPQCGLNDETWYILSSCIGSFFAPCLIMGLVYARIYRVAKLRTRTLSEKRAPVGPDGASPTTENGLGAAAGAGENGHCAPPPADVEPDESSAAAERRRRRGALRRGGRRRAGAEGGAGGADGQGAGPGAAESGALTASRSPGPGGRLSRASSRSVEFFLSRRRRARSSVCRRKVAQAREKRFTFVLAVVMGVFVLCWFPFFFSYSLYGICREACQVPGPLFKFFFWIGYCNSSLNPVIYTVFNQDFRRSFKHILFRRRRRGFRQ
Experiment [7] in a line: inhibitors of Sendai virus-induced IRF3 signaling, primary screen, TLR/RLR signaling modifier project, cell-based, Sendai virus stimulus, luciferase, 10K MLSCN set (AID 602276).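 Note: firefly luciferase from ISG56 promoter only with Renilla not read in this screen; 0% = Sendai virus plus DMSO and 100% = medium plus DMSO without virus.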 As to conditions: HEK293 RL24 IRF3 luciferase reporter, at 10 µM, stronger effect = higher value. (Reporter assays use an easily measured gene product as a stand-in for the process of interest.)
A short description of experiment [8]: inhibitors of poly I:C-induced TLR3 signaling, primary screen, cell-based, poly I:C stimulus, luciferase, 10K MLSCN set (AID 602277;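 active = inhibition of the reporter signal at or above 50%; inactive = inhibition below 50%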). As to conditions: HEK293-TLR3 RL24 IRF3 luciferase reporter, at 10 µM, stronger effect = higher value.

Voltage-gated potassium channel subunit beta-2 (Rattus norvegicus), sequence (P62483 whole entry, looked up): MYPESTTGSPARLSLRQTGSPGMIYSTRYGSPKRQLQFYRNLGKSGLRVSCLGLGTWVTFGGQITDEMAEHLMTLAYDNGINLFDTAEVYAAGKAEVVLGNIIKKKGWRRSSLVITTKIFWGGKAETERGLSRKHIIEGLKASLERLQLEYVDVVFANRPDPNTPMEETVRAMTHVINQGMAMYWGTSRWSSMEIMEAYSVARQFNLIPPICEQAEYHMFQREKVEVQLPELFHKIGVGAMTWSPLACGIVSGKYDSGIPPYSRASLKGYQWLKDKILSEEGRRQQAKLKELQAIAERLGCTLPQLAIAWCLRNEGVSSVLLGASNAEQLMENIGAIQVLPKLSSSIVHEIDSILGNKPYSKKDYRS

For the molecule `FC(F)(F)c1cc(-c2ccco2)nc(N2CCOCC2)n1`, in experiment [1], the cell count is 645. Further, the inhibition is -8.5% (inactive) in experiment [1], -83.2% (inactive) in experiment [3], 16.2% (inactive) in experiment [7] and 15.5% (inactive) in experiment [8]. In experiment [2], the inhibition of aggregation is -15% (inactive). Moreover, the nuclei count in experiment [2] was determined as 89%; in experiment [3] it was 118%. For the same molecule, the fluorescence slope in experiment [4] was -0.586 (inactive). Also, in experiment [5], the NADPH fluorescence slope is -1.4e-05 (inactive). In experiment [6], the slope was 0.00435 (inactive).
With `CCN1C(=O)CC(C(=O)Nc2ccc(F)cc2)SC1=Nc1ccc2c(c1)OCO2` (centres undefined), the cell count in experiment [1] is 551. Moreover, the inhibition in experiment [1] is -28.9% (inactive); in experiment [3], 1.8% (inactive); in experiment [7], 18.1% (inactive); in experiment [8], 21.5% (inactive). In addition, the inhibition of aggregation in experiment [2] is 1.1% (inactive). Moreover, the nuclei count in experiment [2] is 110%; in experiment [3] it was 124%. The fluorescence slope in experiment [4] is -0.504 (inactive). In experiment [5], the NADPH fluorescence slope was -3.2e-05 (inactive). Also, the slope in experiment [6] was 0.00494 (inactive).
As to `CCCN(C(=O)CSc1nnc(-c2ccoc2C)n1N)C1CCS(=O)(=O)C1` (centres undefined), in experiment [1], the cell count came out at 468. In addition, the inhibition in experiment [1] was 11.7% (inactive); in experiment [3], 30.6% (inactive); in experiment [7], 15.7% (inactive); in experiment [8], 22.7% (inactive). Further, in experiment [2], the inhibition of aggregation was -26.6% (inactive). The nuclei count in experiment [2] stood at 116%; in experiment [3], 108%. Further, the fluorescence slope in experiment [4] is -0.413 (inactive). Besides, in experiment [5], the NADPH fluorescence slope was -8.5e-05 (inactive). Moreover, in experiment [6], the slope was 0.00528 (inactive).
Turning to `CCOc1ccc(Cc2nn[nH]n2)cc1`, the cell count in experiment [1] was determined as 663. Besides, the inhibition in experiment [1] was -3.2% (inactive); in experiment [3] it was -38.6% (inactive); in experiment [7], 9.13% (inactive); in experiment [8], 16.7% (inactive). Also, the inhibition of aggregation in experiment [2] was 10.3% (inactive). Moreover, the nuclei count was 90.5% in experiment [2] and 141% in experiment [3]. The fluorescence slope in experiment [4] was -0.47 (inactive). For the same molecule, in experiment [5], the NADPH fluorescence slope was -0.000245 (inactive). Moreover, in experiment [6], the slope is 0.00563 (inactive).
In the case of `CC1CN(S(=O)(=O)c2ccc(Cl)c(C(F)(F)F)c2)CC(C)O1` (centres undefined), the cell count in experiment [1] came to 390. The inhibition in experiment [1] was 6.1% (inactive); in experiment [3], 0.5% (inactive); in experiment [7], 7.15% (inactive); in experiment [8], 0.275% (inactive). Further, the inhibition of aggregation in experiment [2] is -1.4% (inactive). The results for the nuclei count in experiment [2] and in experiment [3] were 105% and 110%, respectively. In addition, the fluorescence slope in experiment [4] is -0.31 (inactive). In experiment [5], the NADPH fluorescence slope is -4e-05 (inactive). Also, in experiment [6], the slope was 0.0059 (inactive).
As to `CCCCCSc1nc2c(cnn2-c2ccccc2)c(=O)[nH]1`, the cell count in experiment [1] stood at 241. For the same molecule, the inhibition in experiment [1] was -4.9% (inactive); in experiment [3], -35.9% (inactive); in experiment [7], 11.4% (inactive); in experiment [8] it was 27.5% (inactive). In addition, the inhibition of aggregation in experiment [2] was -3.4% (inactive). The nuclei count in experiment [2] was 100%; in experiment [3], 125%. For the same molecule, in experiment [4], the fluorescence slope was -0.399 (inactive). Also, in experiment [5], the NADPH fluorescence slope was -5.4e-05 (inactive). The slope in experiment [6] was 0.00382 (inactive).
Turning to `CC(NC(=O)OC(C)(C)C)C(=O)N1CCCC1C(=O)NC(Cc1ccccc1)C(N)=O` (stereo not drawn) (Boc-Ala-Pro-Phe-NH2; configuration not given here), the cell count in experiment [1] was found to be 220. In addition, the inhibition in experiment [1] is 9.7% (inactive); in experiment [3] it was -30.7% (inactive); in experiment [7], 19.8% (inactive); in experiment [8] it was 22.4% (inactive). The inhibition of aggregation in experiment [2] was -15.1% (inactive). Besides, the nuclei count in experiment [2] was found to be 85.5%; in experiment [3], 93.1%. Also, the fluorescence slope in experiment [4] was -0.498 (inactive). Besides, in experiment [5], the NADPH fluorescence slope was -3.8e-06 (inactive). For the same molecule, in experiment [6], the slope was 0.00536 (inactive).
Take `FC(F)(F)c1cc(-c2ccco2)nc(NCc2ccco2)n1`: the cell count in experiment [1] came to 589. For the same molecule, the inhibition in experiment [1] is 14.6% (inactive); in experiment [3] it was -24.3% (inactive); in experiment [7] it was 14.2% (inactive); in experiment [8] it was 13.8% (inactive). Moreover, the inhibition of aggregation in experiment [2] is 28.3% (inactive). The nuclei count in experiment [2] is 95.5%; in experiment [3] it was 94.8%. Besides, in experiment [4], the fluorescence slope is -0.194 (inactive). The NADPH fluorescence slope in experiment [5] is -3e-05 (inactive). The slope in experiment [6] is 0.00472 (inactive).
`O=C(CCNC(=O)c1ccc(Br)o1)NC1CCCC1`: the cell count in experiment [1] amounted to 507. Also, the inhibition in experiment [1] is -18.2% (inactive); in experiment [3], -29.9% (inactive); in experiment [7], 14.4% (inactive); in experiment [8], 13.1% (inactive). The inhibition of aggregation in experiment [2] is 35.3% (inactive). Moreover, the results for the nuclei count in experiment [2] and in experiment [3] were 77.7% and 87.3%, respectively. The fluorescence slope in experiment [4] was -0.365 (inactive). Besides, the NADPH fluorescence slope in experiment [5] was -5e-05 (inactive). Besides, the slope in experiment [6] was 0.00549 (inactive).

The inhibition is the relative decrease from the control value, in per cent.
